KDM5B inhibitor: blocks human KDM5B histone demethylase activity; Q9UGL1; AID 1347165; KDM5B demethylase, FDH-coupled NADH fluorescence (FDH is formaldehyde dehydrogenase); Potency, µM (top dose mostly 57.7 µM), most hits filed as inhibitors; 220,000 compounds, 2.6% hits; active means well fitted inhibition curve with a large enough effect; further: 0% is about no effect; nearly all actives have a fitted effect of over 70% in size
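KDM5BΔAP (200 nM final) in 50 mM HEPES pH 7.5, 0.01% Tween-20 was preincubated 10 min at RT with compound over a concentration range. Substrate mix (H3K4me3 12.5 µM, α-KG 25 µM, Fe²⁺, ascorbate, NAD⁺, FDH) was added, and NADH fluorescence change over 30 min gave dose-response curves.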
* = called active by the depositor; i = inactive. The entries come from a sample that favours hits as a whole. Potency means the concentration at half of the fitted maximal effect.

SMILES	KDM5B inhibitor
CC1(C(=O)NC2CCN(Cc3ccccc3)CC2)CCCCC(=O)N1 (centres undefined)	i
CCOc1ccc(N2CC(C(=O)N(C)CC(=O)NCc3ccco3)CC2=O)cc1 (centres undefined)	i
C=CCNC(=O)c1cc(-c2ccc3c(c2)OCO3)on1	i
CCOc1ccc(CC(=O)NCc2nnc3ccc(-c4ccccc4)nn23)cc1	i
Cc1nc2cc(C(=O)N3CCC4(CC3)c3nc[nH]c3CCN4C)ccc2s1	i
Cc1ccc(C(=O)N2CCC(c3noc(C4CC4)n3)C2)cn1 (centres undefined)	i
CSc1ccc(Cl)c(C(=O)NCCCn2ccnc2)c1	i
Cc1cc(C[C@@H]2COC[C@@H]2NC(=O)c2csc(Cc3ccccc3)n2)on1	i
COCc1nc(-c2ccc3c(c2)OCCCO3)cs1	i
Cc1cccc(CN2CCCC3(CCN(c4cc(C)c5ccccc5n4)C3)C2=O)c1 (centres undefined)	28µM*
CC(NC(=O)c1ccc(N2CCCC2=O)cc1)c1ccccc1Cl (centres undefined)	i
O=C(NCc1ccc2c(c1)OCO2)c1nc(-c2cccc(C(F)(F)F)c2)c2ccccn12	11µM*
CCS(=O)(=O)N1CCC(Nc2cccnc2)C1 (centres undefined)	22µM*
Cc1cccc(Nc2nc(-c3ccc4c(c3)CCC(=O)N4)cs2)c1	i
COCCn1cc2c3c(cccc31)CN(C(=O)CCCc1ccccc1)CC2	25µM*
O=C(O)C(c1c[nH]c2ccccc12)N1CCN(Cc2cccs2)CC1 (centres undefined)	i
CC1(C(=O)NCc2ccccc2)CN(Cc2ccccc2)Cc2ccc(N3CCOCC3)nc21 (centres undefined)	22µM*
O=C(c1cc(C2CC2)nc2onc(C3CCCN3)c12)N1CCCCC1 (centres undefined)	i
CN1c2cc(C(=O)N3CCOCC3)ccc2OCC1CC(=O)NC(CO)CO (centres undefined)	i
C/C(=N\NC(=O)C1CC1)c1ccc(C)o1	i
C/C(c1cccs1)=[N+](\[O-])C(C)/C(=N/O)c1ccco1 (centres undefined)	i
COc1ccc(C(=O)N2CCN(c3nnc4cccc(C)n34)CC2)cc1F	28µM*
COC(=O)[C@@H]1Cc2c([nH]c3ccccc23)[C@H]2C[C@H](NCCNC(C)=O)C[C@@H](c3ccc(C(F)(F)F)cc3)N21	10µM*
COc1ccc(Cc2nc3nccc(-c4ccc(OC)c(OC)c4)n3n2)cc1	20µM*
Cc1noc(CSc2ccc(C(=O)N3CCc4ccccc43)cc2)n1	i
SMILES	KDM5B inhibitor
CO[C@@H]1COCC[C@H]1NC(=O)COc1cccc(-n2cnnn2)c1	i
CCCNC(=O)Cn1ccn2nc(-c3ccccc3)c(CO)c2c1=O	i
COc1ccc(CCN(C)C2CCCN(c3ncccc3C#N)C2)cc1OC (centres undefined)	25µM*
Cn1ccc2c(C(=O)N[C@H](c3cccs3)C3CC(O)C3)cccc21 (some centres undefined)	i
Cc1ccc(NC(=O)Cn2c(N3CCCCC3)nc(C)c(C)c2=O)c(Cl)c1	i
O=C(Cc1c[nH]c2ncc(-c3cccnc3)cc12)NCCc1ccccn1	i
COCCCNc1nc2c(S(=O)(=O)c3ccc(C)c(C)c3)nnn2c2ccc(Cl)cc12	i
CCCN1CCC(NC(=O)COc2ccc(Cl)cc2C)CC1	i
Cc1cc(Cl)ccc1OCCCC(=O)OCC(=O)c1c(N)n(C)c(=O)n(C)c1=O	i
Cc1ccc(NC(NC(=O)c2ccco2)C(=O)c2ccc(C)cc2)cc1 (centres undefined)	i
O=C(Nc1ccccc1F)C1C(c2ccccc2)C1(Cl)Cl (centres undefined)	i
O=C(NCc1ccccc1F)c1ccc2c(c1)CN(Cc1cccnc1)CCO2	i
CCOc1ccc2c(n1)CCN(C(=O)Cc1ccc(OC)cc1)C2	i
CCOc1cc(/C=C/C(=O)c2ccc(C)cc2)cc(Cl)c1O	i
COc1cncc(-c2cc(C(=O)NCc3cccnc3)c3c(c2)N(C)CCO3)c1	i
Fc1ccc(-c2nnc3ccc(Nc4ccc(N5CCOCC5)cc4)nn23)nc1	i
COCCNc1ncccc1-c1noc([C@@H]2CCCN2Cc2ccncc2)n1	28µM*
N#Cc1ccc(CN2CCC(c3nc4ccc(F)cc4c(=O)[nH]3)CC2)cc1	i
CC(C)c1ccc(CCNC(=O)Cn2ncc3ccccc3c2=O)cc1	i
CC(C)OC(=O)CCNC(=O)c1ccc(CS(C)(=O)=O)cc1	i
O=C(Nc1ccc(F)cc1)C1CCCN(S(=O)(=O)c2ccc(N3CCCC3=O)cc2)C1 (centres undefined)	i
Cc1ccc(CN2CCC3(CC2)CN(c2ccncn2)CC3CO)o1 (centres undefined)	i
Cc1nccc(N2CCC(COc3ccc4c(cnn4CC[S+](C)(=O)[O-])c3)CC2)n1	i
Cc1ccc(C)c(C(=O)N2CCN(c3ncccn3)CC2)c1	i
Cn1nc(C(=O)Nc2cccc(Cl)c2)c2c1-c1ccsc1CC2	i
SMILES	KDM5B inhibitor
O=C(C1=Cc2cc(Cl)ccc2OC1)N1CCN(S(=O)(=O)c2ccc(F)cc2)CC1	i
CCCCN(C)C(=O)c1ccc(S(=O)(=O)NCc2ccco2)cc1	i
COc1ncccc1-c1cc2c(ccn2Cc2ccncc2)c(N2CCOCC2)n1	7.9µM*
Cc1cccc(-c2nocc2CCC(=O)NC2CCN(Cc3ccccc3)CC2)c1	i
COc1ccc(-c2nc3c(c(-c4ccccc4)n2)CN(C(C)=O)CC3)cc1	28µM*
Cc1ccc(-n2nc(-c3c(C)nc4scc(CC(=O)Nc5ccc(F)cc5)n4c3=O)cc2C)cc1	28µM*
CN(CC[C@H]1CN(C(=O)c2cccs2)CC[C@H]1CC(=O)O)c1ccccc1	i
CCOC(=O)c1ccc(NC(=O)NCc2nc(-c3ccccc3)oc2C)cc1	i
COc1ccc(CNC(=O)c2cccc(C)c2C)cc1C(=O)O	i
O=C(Nc1cccnc1)N1CCN(c2cnccn2)CC1	i
NC(=O)C1CCN([C@H]2[C@@H]3OC[C@@H](O3)[C@@H](NCc3ccccc3)[C@@H]2O)CC1	i
COc1ccccc1C(CNC(=O)C1CCN(S(=O)(=O)c2ccc3c(c2)CCC3)CC1)N(C)C (centres undefined)	i
COCC(=O)N1CC[C@H](c2nnc(-c3ccc(C)cc3)o2)C1	i
Cc1cccc2nnc(N3CCCN(C(=O)c4ccccc4Cl)CC3)n12	22µM*
c1ccc2oc(Oc3ccc(C4SCCS4)cc3)nc2c1	i
COCC(=O)N1CCC(Oc2ncccc2C(=O)N(C)C)CC1	i
Cc1ccc(-c2cc3c(=O)n(CCNC(=O)c4cccnc4)ccn3n2)c(C)c1	i
CCCN1CCCCC12Cc1ccccc1CN(C(=O)CNC(C)=O)C2 (centres undefined)	i
N#Cc1ccc(CN2CCC[C@H]2c2nc(-c3ccnc(N4CCOCC4)c3)no2)cc1	35µM*
COc1ccccc1-c1nc(-c2nnn3c2COC(c2ccc(Cl)cc2)C3)no1 (centres undefined)	14µM*
CC(C)(C)c1ccc(C(=O)NCCNC(=O)c2nc3ccccc3c(=O)[nH]2)cc1	i
CC1(C(=O)N2CCC(c3ccccc3)CC2)CCc2cnc(N3CCOCC3)nc21 (centres undefined)	32µM*
Cc1ccc2nc(C)cc(C(=O)NCCCOC(C)C)c2c1	i
O=C(CCSc1nnc(NC2CC2)s1)Nc1cccc(Cl)c1	i
CC1(C)NC(=O)N(CCC(=O)Nc2cccc3cccnc23)C1=O	i
